According to ChEMBL document CHEMBL3988442, “University of Dundee, Small-Polar-MMV Screening Library” (2021):
Among all 48,000 compounds or so, about 13,000 (27%) showed an effect of 50% or more. This is one part of the list.

What follows are compounds tested on Wolbachia pipientis (assay: Anti-Wolbachia Cell-Based Screen). Details: 5 µM.
Assay type: functional
Design: scale not given: in the data most compounds retested in dose-response had high values

Row | SMILES | Percent Effect
1 | O=C(c1ccc[nH]1)N1CCc2cc(S(=O)(=O)N3CCOCC3)ccc2C1 | 106.5%
2 | O=C(CCC1CCCCC1)NCc1nnc2ccccn12 | -0.7171%
3 | COc1ccc(NC(=O)NC(C)c2nc[nH]n2)cc1Cl (configuration not stated) | -12.73%
4 | CC1CN(c2ncnc3ccccc23)CCO1 (configuration not stated) | -1.794%
5 | CN(Cc1ccsc1)C(=O)CN1CCOC(Cn2cncn2)C1 (configuration not stated) | 122.3%
6 | O=C1CCC2(CCN(Cc3cc(F)ccc3Cl)CC2)CN1C1CCCC1 | -0.02537%
7 | Cc1c(Cl)c(C(=O)N2CC[C@H](N3CCOCC3)[C@H](CCCO)C2)nn1C | -7.195%
8 | COC(=O)CC1C(=O)NCCN1c1nc2c(s1)c(C)nn2C (configuration not stated) | -2.847%
9 | COCCNC(=O)CSCc1nc(O)c2cc(C(C)C)sc2n1 | -3.697%
10 | Cc1cc(NC(=O)CN2CCN(c3nccs3)C(C)C2)no1 (configuration not stated) | 110.3%
11 | CC1CCCCN1C(=O)c1nc2c(n1C(C)C)CCN(C)C2.O=C(O)C(F)(F)F (configuration not stated) | 0.8763%
12 | CCOc1nc2cnccc2n(CC(=O)NCCc2ccccc2)c1=O | 107.7%
13 | CCNc1nc2c(s1)C(=O)CN(C(=O)NCc1ccccc1)C2 | 105.7%
14 | CCc1ccc(-c2nn3c(nc2=O)-c2ccccc2NC3C(=O)O)cc1 (configuration not stated) | -8.075%
15 | CCCNC(=O)N1CCc2ccc(S(=O)(=O)N3CCCC3)cc2C1 | -4.985%
16 | CNC(=O)Cn1nnc(-c2cc3ccccc3o2)n1 | -5.513%
17 | Nc1nc2nc(C3CCCN(C(=O)c4cnccn4)C3)ccc2s1 (configuration not stated) | 126%
18 | O=C(C1CCCS1)N1CCOc2cccc(F)c21 (configuration not stated) | -0.5094%
19 | Cc1cc(C)cc(NC(=O)CN2CCCC(n3cncn3)C2)c1 (configuration not stated) | 8.702%
20 | Cc1noc(C2CCC3(CCN(C(=O)c4c(C)noc4C)CC3)O2)n1 (configuration not stated) | -1.941%
21 | Cc1ccc2nc(CN(C)Cc3ccc(C)o3)cc(=O)n2c1 | 4.444%
22 | Cl.Cl.OC(CN1CCN(Cc2ccc(F)cc2)CC1)C1CC1 (configuration not stated) | -6.832%

Row | SMILES | Percent Effect
23 | Cc1ccc(NC(=O)CN(C)C(=O)c2ccc(-n3cccc3)nc2)nc1 | -2.8%
24 | CCC1(CO)CCCN(Cc2nccn2Cc2ccccc2)C1 (configuration not stated) | 7.742%
25 | O=C(NCC1(C(=O)O)CCC1)c1nnn(-c2ccc(F)cc2)c1C1CC1 | 4.547%
26 | Cc1csc(C2(NC(=O)NCCN3CCOCC3)CCCC2)n1 | -11.69%
27 | C=C(C)COc1cccc(C(=O)N(C)C(C)c2c(C)n[nH]c2C)c1 (configuration not stated) | -12.59%
28 | Cc1cc(CC(=O)NC2CCCN(Cc3ccccc3)C2=O)n[nH]1 (configuration not stated) | 128.5%
29 | Cc1cc(CN2CCN(c3ccnc(-c4ccccc4)n3)CC2)no1 | 122.7%
30 | COc1ccc(OCCN(C)S(=O)(=O)N2CCOCC2)cc1 | -3.974%
31 | CO[C@@H]1CC[C@H]2[C@H]1OCCN2C(=O)c1ccc(C)o1 | -15.27%
32 | Cc1noc(CN(Cc2cccs2)C2CCS(=O)(=O)C2)n1 (configuration not stated) | 99.33%
33 | CCS(=O)(=O)N1C[C@H]2CC[C@@]3(N=C(C)N(CC(C)C)C3=O)[C@H]2C1 | 17.11%
34 | Cc1nccn1[C@@H]1CC[C@@H](NC(=O)Cn2c(C)nc3ccccc32)[C@H]1O | 99.52%
35 | CC(C)(C)C(=O)N1CCCN(c2ncnc3nc(N)ccc23)CC1 | 6.072%
36 | Cc1nc(C2CCN(S(=O)(=O)c3ccc4c(c3)CCC4)CC2)n[nH]1 | -1.341%
37 | COc1ccc(C(=O)N2CCC(Nc3cccnn3)CC2)cn1 | 104%
38 | Cl.c1cc(CNCc2ccnc(N3CCCC3)c2)c2c(c1)OCCO2 | 3.03%
39 | CS(=O)(=O)CCCSCc1cc(F)cc(Br)c1 | -17.62%
40 | Cc1ccsc1CN1CC2(CCN(C(=O)C3CC3)CC2)CC1C(=O)O (configuration not stated) | -16.18%
41 | COCCC(=O)N1CCCCC1c1ccc(F)cc1 (configuration not stated) | -2.369%
42 | O=C(O)C(F)(F)F.O=C(O)C(F)(F)F.c1ccc(OCc2nnc3n2CCN(CC2CCOCC2)C3)nc1 | 15.11%
43 | COc1ccccc1CN(Cc1nc2c(cnn2C)c(=O)[nH]1)C1CC1 | 17.98%
44 | Cc1cc(CN(C)C2CCCN(c3cccnn3)C2)on1 (configuration not stated) | -2.461%

Row | SMILES | Percent Effect
45 | COC1CCCN(CCCc2cn[nH]c2)C1 (configuration not stated) | -27.42%
46 | CCn1ccc(NC(=O)CCc2c(C)nn(C)c2C)n1 | 89.06%
47 | CC(C(=O)N1CCCN(c2ncccc2C#N)CC1)n1cncn1 (configuration not stated) | 99.83%
48 | COc1ccc(-n2nnc(C(=O)NC(C)C)c2C2CC2)cc1 | 16.07%
49 | CCCS(=O)(=O)N1CC(=O)N(Cc2ccccc2OC)CC(O)C1 (configuration not stated) | 89.31%
50 | Fc1ccc(Cc2cccc(C3CCN(C4CCOCC4)CC3)n2)cc1 | 122.8%
51 | COC(=O)[C@H]1CN(C(C)=O)CCN1C(C)=O | -4.652%
52 | CCN(Cc1cccs1)C(=O)c1ccc(=O)n(C)c1 | 17.88%
53 | Cc1nc(CN(C)S(=O)(=O)c2ccccc2C(F)(F)F)no1 | 2.399%
54 | Cc1ccc(-c2cc(CNCCn3cc(C)cn3)on2)cc1 | -23.87%
55 | CNC(=O)[C@@H]1CC[C@@H]2[C@@H](CCN2Cc2ccccc2F)O1.O=C(O)C(F)(F)F | -4.389%
56 | Cc1cnn(C2CCCN(C(=O)c3ccnc(N(C)C)c3)C2)c1 (configuration not stated) | 7.39%
57 | CN(C)Cc1cc(=O)n2c(n1)CN(CC1CCOCC1)CCC2 | -13.06%
58 | COCCOc1ncccc1C(=O)N1CCCC(n2ccnc2C)C1 (configuration not stated) | 113.9%
59 | CCNC(=O)N1CCC2(C1)c1ccccc1S(=O)(=O)N2CCOC (configuration not stated) | 101.2%
60 | CN(C)c1cc(CC(NC(=O)C2CC2)c2ccccc2)nc(C2CC2)n1 (configuration not stated) | 92.65%
61 | CC[C@@H]1N(Cc2ccc(C)o2)CCC[C@]12CCC(=O)N2CCOC.O=C(O)C(F)(F)F | 120.4%
62 | O=C(NC1CCCC1)N1C[C@H]2CN(c3ccccn3)C[C@@]2(C(=O)O)C1 | -9.055%
63 | O=C(c1ccc(S(=O)(=O)NCC(F)F)cc1)N1CC[C@H]2CNC[C@H]21 | -11.61%
64 | CC(C)c1nnc2n1CCN(C(=O)CN1CCc3sccc3C1)C2 | 4.372%
65 | NC(=O)c1nc(COc2ccc3c(c2)OCO3)no1 | 26.77%
66 | CC(C)NC(=O)NC(=O)C(C)N1CCN(C2CCN(C(C)C)CC2)CC1 (configuration not stated) | -25.53%

Row | SMILES | Percent Effect
67 | CN1CCc2ccc(NCc3cccs3)cc2C1=O | -3.883%
68 | Cc1nnc(CN(Cc2ccccc2Cl)C2CCCC2)o1 | -12.06%
69 | CCC[C@H]1CN(Cc2nccn2C)C[C@@H]1NC(=O)C1(COC)CCC1 | -15.87%
70 | CS(=O)(=O)N1CC[C@@H]2[C@@H]1CCN2Cc1ccc2c(c1)OCO2.O=C(O)C(F)(F)F | -17.32%
71 | CC(C)CCC(=O)NC(C#N)CC(C)C (configuration not stated) | 5.343%
72 | COc1ccccc1OCC(=O)NS(=O)(=O)c1ccc(Cl)s1 | 123.5%
73 | COC(=O)c1ccc(N2CCN(C(=O)c3ccc(=O)n(C)c3)CC2)cc1 | -4.416%
74 | COCCN1CCCC(CN(C)c2nc3c(s2)c(C)nn3C)C1 (configuration not stated) | -14.47%
75 | O=C1NC2(CCN(C(=O)c3ccc(Cl)cc3)CC2)CC1c1ccccc1 (configuration not stated) | 7.391%
76 | CN(C)c1ncnc2c1CCN(c1cc(C(F)(F)F)ncn1)CC2 | -1.194%
77 | CC(C)n1nc2c(cc1=O)CN(Cc1nc(-c3ccoc3)no1)CC2 | 17.12%
78 | O=C(CN1CC(n2cccn2)C1)NCCCc1ccccc1 | -6.652%
79 | Cn1cc(CN2CC[C@@H]3[C@H]2CCC(=O)N3c2ccccc2)cn1.O=C(O)C(F)(F)F | 107.5%
80 | O=C1CCCN1CCCC(=O)N1CCCC(Cc2cccnc2)C1 (configuration not stated) | 77.87%
81 | Cc1cc(C)n(-c2ccc(N3CCCSCC3)nc2)n1 | 0.3589%
82 | Cc1cn[nH]c1C1CCCCN1C(=O)CCc1c(C)n[nH]c1C (configuration not stated) | 119.5%
83 | Cc1oc(C)c(C(=O)NS(=O)(=O)c2ccc3c(c2)OCCO3)c1Br | 78.36%
84 | COc1ccccc1N1CCC(CNCc2cccc(O)c2)C1 (configuration not stated) | -3.366%
85 | Cc1ccc2[nH]c(CN(C)c3cc(CCN)nc(C)n3)nc2c1 | 1.379%
86 | CSCCNC(=O)c1coc(COc2ccc(F)cc2)n1 | -7.576%
87 | O=C(Nc1ccccc1OCC1CCCCO1)c1ccc(O)nc1 (configuration not stated) | 2.227%
88 | COCCN1CCCC(O)(CN2CCN(Cc3ccncc3)CC2)C1=O (configuration not stated) | -1.626%

Row | SMILES | Percent Effect
89 | C[S+]([O-])c1nncn1CC(=O)c1cccc(Cl)c1 (configuration not stated) | 6.672%
90 | CN1CCC(CNC(=O)c2ccc(O)nc2)c2ccccc21 (configuration not stated) | -12.01%
91 | COc1ccc(C2OC(COc3ccccc3Br)=NN2C(C)=O)cc1 (configuration not stated) | -8.819%
92 | COCCOCCC(=O)N1CCC(c2ccccc2C)C1 (configuration not stated) | -9.058%
93 | COCCNC(=O)C1CN(Cc2ccncc2)Cc2ccnn2C1.O=C(O)C(F)(F)F.O=C(O)C(F)(F)F.O=C(O)C(F)(F)F (configuration not stated) | 13.9%
94 | Cc1cccc(C)c1OC1CN(Cc2cnc(N3CCCC3)nc2)C1 | 1.788%
95 | O=C(c1cscn1)N1CCC(Cc2cnc3[nH]ccc3c2)C1 (configuration not stated) | 91.07%
96 | Cc1nc(N2CCOCC2)nc(C)c1NC(=O)COc1ccccc1 | 15.56%
97 | Cc1ccc(N2CCOCC3(CCCN(c4ncc(F)cn4)C3)C2)nn1 (configuration not stated) | 110.3%
98 | NC(=O)NCCC(=O)NCc1cccnc1N1CCc2ccccc2C1 | 5.248%
99 | O=C(c1ccoc1)N1CCOCC2(CCN(Cc3cccs3)C2)C1 (configuration not stated) | 98.93%
100 | CC(C)Cc1noc(CN2CCN(C(=O)c3ccccc3F)CC2)n1 | 100.3%
101 | CCN(CC(=O)NC(C)C)C(=O)C(C)(C)c1ccc2c(c1)OCCO2 | -2.563%
102 | CCCSc1ncc(-c2nccn2CCC(N)=O)cn1 | -44.89%
103 | Cn1cnc(S(=O)(=O)NCCCN2CCCC2)c1Cl | 98.8%
104 | COCC1CC2(CCN(Cc3ccccn3)CC2)CN1c1ncccn1.O=C(O)C(F)(F)F.O=C(O)C(F)(F)F.O=C(O)C(F)(F)F (configuration not stated) | 0.4015%
105 | CC(Cn1cccn1)NC(=O)NCc1ccc(S(N)(=O)=O)cc1 (configuration not stated) | 4.625%
106 | COc1ccc2nnc(CCCC(=O)Nc3nc4c(s3)CCC4)n2n1 | 114%
107 | CSC(C)C(=O)N1CCC(Oc2cc(C)ccc2F)(C(=O)O)CC1 (configuration not stated) | -19.74%
